Compound activity (PubChem)
Only some compounds are listed: those with a hit (about 1.7% of all), similar ones and a draw of the others.
Vif inh – blocks HIV Vif function; HEK293T cells, Vif self-association by quenched fluorescence, imaging, 24 h; inhibition, % at 7.49 µM; hit rate 0.35% among 340,000; in the data active = inhibition above about 50%, passing the limit was not always enough
FGF22 binding – binders of recombinant human FGF22 by thermal shift | Q9HCT0 | SYPRO orange fluorescence; percent of sucrose octasulfate shift, DMSO zero | activity (Tm shift, normalised), % at 9.99 µM | hit rate 1.5% among 340,000 | AID 651658;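 active = mean Tm shift, scaled 0 neutral to 100 positive control, at about 1.3% or above, every replicate too, limit read from the data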
Target sequence (Q9HCT0 whole entry, looked up): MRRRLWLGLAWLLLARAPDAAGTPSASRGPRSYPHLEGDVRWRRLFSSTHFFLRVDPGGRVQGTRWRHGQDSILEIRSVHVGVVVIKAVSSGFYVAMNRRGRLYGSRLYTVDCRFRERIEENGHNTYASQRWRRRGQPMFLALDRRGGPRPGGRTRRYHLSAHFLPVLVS
F508del corr – correctors of CFTR F508del function in bronchial epithelial cells. CFBE cells, YFP halide quenching; stimulated with forskolin plus potentiator P3; % fluorescence drop versus neutral controls. activity (quench increase), % at 7.58 µM. hit rate 0.36% among 350,000. AID 720511;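 active = mean added fluorescence quench of at least 8% versus neutral control, with both replicates also reaching 8%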;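 also: cells transiently co-express mutant CFTR-F508del with the halide-sensitive YFP; corrector assay measuring rescue of mutant channel to the surface after 24 h compound exposure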
Numbers without * were called inactive.

Screening Cc1cccc(S(=O)(=O)N2C[C@@H](O)COC[C@@H]3O[C@@H](CC(=O)NCCCN4CCOCC4)CC[C@H]32)c1 returned FGF22 binding 0 and F508del corr 1.
O=C(NCC(=O)N(CC1CCCO1)C(C(=O)NC1CCCCC1)c1ccccc1)c1cccs1 (configuration not stated) was read as Vif inh 0, FGF22 binding 0 and F508del corr 1.
For COc1ccc(S(=O)(=O)Nc2ccc3c(c2)C(=O)N([C@H](C)CO)C[C@@H](C)[C@H](CN(C)C(=O)C2CCCCC2)OCCCC[C@@H](C)O3)cc1 the results were FGF22 binding 1.5* and F508del corr -2.
Screening C[C@@H]1CN([C@@H](C)CO)C(=O)Cc2cc(NC(=O)Cc3cn(C)c4ccccc34)ccc2O[C@@H]1CN(C)S(=O)(=O)c1ccc(Cl)cc1 returned F508del corr 2.
Screening COc1ccc(S(=O)(=O)Nc2cccc3c2O[C@H](CN(C)S(=O)(=O)c2ccc(C)cc2)[C@@H](C)CN([C@H](C)CO)C3=O)cc1 returned FGF22 binding 0 and F508del corr -7.
For COc1ccc(NC(=O)Nc2ccc3c(c2)CC(=O)N([C@H](C)CO)C[C@@H](C)[C@H](CN(C)C(=O)Nc2ccc(C(F)(F)F)cc2)O3)cc1 the results were FGF22 binding 0 and F508del corr 0.
COc1ccc(-c2ccc3n(c2=O)C[C@H]2[C@H](CO)[C@@H](C(=O)N(C)C)N(CC4CCOCC4)[C@@H]32)cc1 was read as FGF22 binding 0 and F508del corr 2.
Screening NS(=O)(=O)c1ccc(NC(=S)NCc2ccc(Cl)cc2)cc1 returned Vif inh -3.
O=C(Cc1ccccn1)NCC[C@H]1CC[C@H](NC(=O)CN2CCOCC2)[C@H](CO)O1 was read as FGF22 binding 0 and F508del corr 0.
`CC(C)C#Cc1ccc([C@H]2[C@@H](CO)N3C(=O)CN(C(=O)C4CCCCC4)C[C@H]23)cc1` gave FGF22 binding 1 and F508del corr -1.
Screening O=C(C[C@H]1CC[C@@H]2[C@H](COC[C@@H](O)CN2C(=O)c2ccccn2)O1)NC1CCC1 returned FGF22 binding 0 and F508del corr 0.
For CC(=O)C1=C(C)NC(SCC(=O)c2cc(Cl)ccc2Cl)=C(C#N)C1c1ccco1 (configuration not stated) the results were Vif inh 5, FGF22 binding 0 and F508del corr 4.
Screening CN(C)CCCNC(=O)C[C@@H]1CC[C@@H]2[C@@H](COc3ccc(NC(=O)C4CCC4)cc3C(=O)N2C)O1 returned FGF22 binding 0 and F508del corr -1.
Screening CNC(=O)c1ccsc1NC(=O)CCS(=O)(=O)c1ccccc1 returned Vif inh 3, FGF22 binding 43* and F508del corr 1.
COc1cccc(-c2c(-c3cc(OC)cc(OC)c3)n(C)c3ccc(-c4ccc(OC)nc4)cc23)c1 was read as FGF22 binding 44* and F508del corr 1.
COCCN(C(=O)CSc1nnc(-c2ccccc2F)n1C)c1c(N)n(Cc2ccccc2)c(=O)[nH]c1=O was read as Vif inh -2, FGF22 binding 43* and F508del corr 0.
`C[C@@H]1CN([C@H](C)CO)C(=O)c2c(c3ccccc3n2C)-c2ccccc2CO[C@H]1CN(C)C(=O)Nc1ccccc1C(F)(F)F` gave F508del corr 4.
Screening Cn1nnnc1SCC(=O)NNC(=O)c1ccc(Cl)cc1 returned Vif inh 3, FGF22 binding 44* and F508del corr 0.
For C[C@@H]1CCCCO[C@@H](CN(C)C(=O)c2ccccc2)[C@H](C)CN([C@@H](C)CO)C(=O)c2cc(NC(=O)c3ccccc3)ccc2O1 the results were FGF22 binding 0 and F508del corr 0.
For Cc1noc(C)c1NC(=O)Nc1ccc2c(c1)C(=O)N([C@@H](C)CO)C[C@H](C)[C@H](CN(C)Cc1ccncc1)OCCCC[C@H](C)O2 the results were FGF22 binding 0 and F508del corr -4.
O=C(c1cccc(F)c1)N1CC[C@@H]2[C@H](CO)Nc3ccc(-c4ccccc4F)cc3[C@@H]21 was read as FGF22 binding -1 and F508del corr 11*.
Clc1ccccc1CN1CCN(CCCc2ccccc2)CC1 was read as Vif inh -1, FGF22 binding 43* and F508del corr 3.
For CCN(CC(=O)Nc1c(F)cccc1F)C(=O)C1CCN(C(=O)c2ccc(Cl)cc2)CC1 the results were Vif inh 27 and F508del corr 1.
Screening Clc1ccc(-c2c[nH]c3ccccc23)nn1 returned Vif inh 11, FGF22 binding 43* and F508del corr -1.
For CN1C(=O)c2cc(NC(=O)c3ccno3)ccc2OC[C@H]2O[C@@H](CC(=O)NC3Cc4ccccc4C3)CC[C@@H]21 the results were FGF22 binding 0 and F508del corr -2.
Cc1ccc(N2CC(C(=O)N(C)CC(=O)Nc3ccc(Cl)c(C(F)(F)F)c3)CC2=O)cc1 (configuration not stated) was read as Vif inh 8, FGF22 binding 0 and F508del corr 9.2*.
CCCCn1nnc(NC(=O)C(c2ccccc2)c2ccccc2)n1 was read as Vif inh 4, FGF22 binding 0 and F508del corr -1.
